Screening results (PubChem BioAssay)
Only a selection was taken, and hits are over-represented in it overall.
KDM5B inh = KDM5B demethylase inhibition. KDM5B demethylase, FDH-coupled NADH fluorescence (FDH is formaldehyde dehydrogenase). Potency, µM (highest dose often 57.7 µM), usual class: inhibitors. hit rate 2.6% among 220,000. AID 1347165; active means well fitted inhibition curve with a large enough effect; further: 0% is about no effect; nearly all actives have a fitted effect of over 70% in size
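KDM5BΔAP (200 nM final) in 50 mM HEPES pH 7.5, 0.01% Tween-20 was preincubated 10 min at RT with compound over a concentration range. Substrate mix (H3K4me3 12.5 µM, α-KG 25 µM, Fe²⁺, ascorbate, NAD⁺, FDH) was added, and NADH fluorescence change over 30 min gave dose-response curves.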
* hit, by the source's call. Potency means the concentration at half of the fitted maximal effect.

Screening COc1ccc(/C=C2\N=C(SC)SC2=O)c(OC)c1 returned KDM5B inh inactive.
For c1ccc(CN2CCC[C@H]2c2nc(-c3ccnc(N4CCOCC4)c3)no2)cc1 the results were KDM5B inh 35.5µM*.
O=C(N[C@@H]1CCOC[C@H]1OCCO)c1cc(C2CC2)nc2ccccc12 was read as KDM5B inh 28.2µM*.
`O=C(NCCc1c[nH]c2ccccc12)c1cnc2ccccc2n1` gave KDM5B inh inactive.
CCOC(=O)c1cc2c(=O)n3ccccc3nc2n(CC2CCCO2)c1=NC(=O)c1ccccc1OCC (configuration not stated) was read as KDM5B inh inactive.
CC(=O)c1cc2c(cc1NC(=O)c1cccc(F)c1)OCCO2 was read as KDM5B inh inactive.
Screening COc1ccccc1CNC(=O)C1CCN(c2nn3c(=O)cc(C)nc3s2)CC1 returned KDM5B inh inactive.
O=C(CSc1nc2ccncc2[nH]1)Nc1ccccc1C(F)(F)F was read as KDM5B inh inactive.
For CCn1nccc1C(=O)N1CCCC(c2noc(COc3ccccc3)n2)C1 (configuration not stated) the results were KDM5B inh inactive.
Screening CCOc1ccc(N/C=C/C(=O)c2ccc(C(C)C)cc2)cc1 returned KDM5B inh inactive.
`Cc1ccc(CNC(=O)CC(C)S(=O)(=O)c2cc3c(cc2C)NC(=O)CO3)cc1` (configuration not stated) gave KDM5B inh inactive.
Cc1ccc(SCC(=O)NC2(C#N)CCCC2)nc1 was read as KDM5B inh inactive.
`CN1C(=O)c2cccn2CC1C(=O)NCCCN1CCc2ccccc2C1` (configuration not stated) gave KDM5B inh inactive.
For CCCN1C(=O)c2ccccc2NC1c1cc2ccccc2[nH]c1=O (configuration not stated) the results were KDM5B inh inactive.
Cc1ccc(C(=O)NC(Nc2ccccc2Cl)C(=O)c2ccccc2)cc1 (configuration not stated) was read as KDM5B inh inactive.
COCCN1C(=O)c2ccccc2C(C(=O)Nc2ccc(C)cc2Cl)C12CCCC2 (configuration not stated) was read as KDM5B inh 28.2µM*.
`O=C(NC(c1ccccc1)c1cc2ccccc2o1)C1CCC1` (configuration not stated) gave KDM5B inh inactive.
COc1ccccc1N1CCCc2ncc(C(=O)NCc3cccc(Cl)c3)cc21 was read as KDM5B inh 31.6µM*.
COc1ccc(NC(=O)COc2ccc3c(C)c(C)c(=O)oc3c2)cc1 was read as KDM5B inh inactive.
Cc1ccccc1OCC(=O)N1CCc2c(nc3cc(-c4ccccc4Cl)[nH]n3c2=O)C1 was read as KDM5B inh inactive.
`CC#CCn1cc2c3c(cccc31)[C@H](CC(C)C)N[C@H](C(=O)NCc1ccc(OC)cc1)C2` gave KDM5B inh inactive.
Screening CCCn1nc(C(=O)N2CCN(c3ncccn3)CC2)c2ccccc2c1=O returned KDM5B inh inactive.
For Cc1nonc1CN1CCN(C(C(=O)O)c2c[nH]c3cc(Br)ccc23)CC1 (configuration not stated) the results were KDM5B inh inactive.
Screening OC(C#Cc1ccccc1)C#CC(O)(c1ccccc1)c1ccccc1 (configuration not stated) returned KDM5B inh inactive.
Screening COc1ccccc1N(C)S(=O)(=O)c1ccc(C(=O)OCn2nnc3ccccc3c2=O)cc1 returned KDM5B inh inactive.
Screening Cc1ccccc1Cc1noc(-c2nc(-c3ccc4c(c3)OCO4)no2)n1 returned KDM5B inh 28.2µM*.
Screening O=C1Cc2c(-c3ccc(C(=O)N4CCOCC4)cc3)n[nH]c2CN1Cc1ccccc1 returned KDM5B inh inactive.
For CCc1ccccc1-n1nc(-c2c(C)nc3scc(CC(=O)NCCC(C)C)n3c2=O)cc1C the results were KDM5B inh 25.1µM*.
For FC(F)(F)c1ccc(Cl)c(N/N=C/c2ccc(-c3ccccc3)cc2)c1 the results were KDM5B inh inactive.
Screening Cc1cccnc1C(=O)N[C@@H]1CN(S(C)(=O)=O)C[C@H]1CN(C)C returned KDM5B inh inactive.
For O=C(C1CCCN(C2CCN(c3nc4ccccc4o3)CC2)C1)N1CCSCC1 (configuration not stated) the results were KDM5B inh inactive.
CCCc1ccc(S(=O)(=O)N2CCc3nc4cc[nH]n4c(=O)c3C2)cc1 was read as KDM5B inh 14.1µM*.
Screening CN1CCN(Cc2cc(=O)oc3cc(O)c(Cl)cc23)CC1 returned KDM5B inh inactive.
`COc1ccc(-c2noc(-c3nc(Cc4ccccc4)no3)n2)cc1` gave KDM5B inh 31.6µM*.
Screening Cc1cc(C)cc(-c2ccccc2C=O)c1 returned KDM5B inh inactive.
For O=C(NCc1ccc(OC(F)F)cc1)c1cc(Cl)ccc1-n1cnnn1 the results were KDM5B inh inactive.
Screening CC(=O)Nc1cccc(-c2ncc3c(n2)OCCN(c2ccccc2)C3=O)c1 returned KDM5B inh inactive.
C=C(C)CN(C)C(=O)c1cc(CN2CCC(Cc3ccccc3)CC2)on1 was read as KDM5B inh inactive.
`CCn1c(SCC(=O)c2ccc(Br)s2)nnc1-c1ccc(OC)cc1` gave KDM5B inh inactive.
`CC(C(=O)Nc1ccc2[nH]c(=O)[nH]c2c1)N(C)Cc1cccc(Cl)c1Cl` (configuration not stated) gave KDM5B inh inactive.
For Oc1ccc(Cl)cc1C=Nc1cc(C(F)(F)F)ccc1Oc1ccc(Cl)cc1 the results were KDM5B inh inactive.
